Consider seven sequences from PMC7862700, “An all-to-all approach to the identification of sequence-specific readers for epigenetic DNA modifications on cytosine”.

Common to all, as to test: DAPPL (digital affinity profiling via proximity ligation, sequencing); 10 mM Tris-HCl pH 7.5, 50 mM NaCl, 1 mM DTT, 4% glycerol, room temperature, 30 min; GST-TFs on glutathione beads, 16-mer random dsDNA library, 0.1% formaldehyde crosslink after washing; high values mean tight binding
Common to all, as to details: protein: recombinant; tags: N-terminal GST; dsDNA, one strand shown

One assay has as its target T1, ERF (Homo sapiens, UniProt P50548 1-548).
T1 sequence: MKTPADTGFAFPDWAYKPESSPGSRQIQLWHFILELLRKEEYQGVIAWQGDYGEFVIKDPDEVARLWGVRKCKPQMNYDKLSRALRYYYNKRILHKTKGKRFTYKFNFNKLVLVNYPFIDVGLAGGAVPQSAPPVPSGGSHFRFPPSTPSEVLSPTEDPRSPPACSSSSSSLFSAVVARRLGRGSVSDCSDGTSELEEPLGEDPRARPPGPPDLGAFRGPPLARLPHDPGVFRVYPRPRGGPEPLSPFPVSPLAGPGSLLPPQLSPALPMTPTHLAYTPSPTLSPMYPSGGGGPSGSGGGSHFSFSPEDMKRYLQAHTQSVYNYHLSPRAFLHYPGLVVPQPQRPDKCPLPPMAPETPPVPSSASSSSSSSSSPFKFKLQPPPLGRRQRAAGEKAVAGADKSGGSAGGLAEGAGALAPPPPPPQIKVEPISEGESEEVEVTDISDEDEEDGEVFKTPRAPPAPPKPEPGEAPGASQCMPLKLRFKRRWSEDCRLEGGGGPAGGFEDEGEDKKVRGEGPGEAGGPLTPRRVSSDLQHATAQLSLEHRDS
A digest of the protocol:
(§1)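 A tag-only sample was pooled with DNA-barcoded human transcription factors that had been expressed in yeast as GST fusions and captured on glutathione beads. The pools were incubated for 30 min at room temperature with 200 nmole of a random double-stranded 16-mer DNA library in Tris/NaCl/DTT/glycerol buffer, then washed, crosslinked with 0.1% formaldehyde, proximity-ligated (BsaI/T4 ligase, 1 h, 37 °C), PCR-amplified and sequenced on an Illumina NextSeq500. Binding signal is each hexamer's read frequency for a factor divided by its frequency for the tag-only sample.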

For the next assay, the target named is T2, ETV3L (Homo sapiens, UniProt Q6ZN32 1-361).
T2 sequence: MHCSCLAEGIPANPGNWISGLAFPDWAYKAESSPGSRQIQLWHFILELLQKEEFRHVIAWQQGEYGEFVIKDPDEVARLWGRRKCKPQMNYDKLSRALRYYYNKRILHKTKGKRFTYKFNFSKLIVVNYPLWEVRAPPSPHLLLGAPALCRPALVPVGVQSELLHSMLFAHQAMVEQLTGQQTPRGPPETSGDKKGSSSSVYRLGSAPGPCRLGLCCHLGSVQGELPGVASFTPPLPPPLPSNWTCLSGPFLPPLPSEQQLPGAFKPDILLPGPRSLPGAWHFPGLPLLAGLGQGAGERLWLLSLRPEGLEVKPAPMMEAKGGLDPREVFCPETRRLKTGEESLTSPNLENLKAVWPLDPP
In short, it runs like this: as §1

The target of a further assay is T3, ETS2 (Homo sapiens, UniProt P15036 1-469).
T3 sequence: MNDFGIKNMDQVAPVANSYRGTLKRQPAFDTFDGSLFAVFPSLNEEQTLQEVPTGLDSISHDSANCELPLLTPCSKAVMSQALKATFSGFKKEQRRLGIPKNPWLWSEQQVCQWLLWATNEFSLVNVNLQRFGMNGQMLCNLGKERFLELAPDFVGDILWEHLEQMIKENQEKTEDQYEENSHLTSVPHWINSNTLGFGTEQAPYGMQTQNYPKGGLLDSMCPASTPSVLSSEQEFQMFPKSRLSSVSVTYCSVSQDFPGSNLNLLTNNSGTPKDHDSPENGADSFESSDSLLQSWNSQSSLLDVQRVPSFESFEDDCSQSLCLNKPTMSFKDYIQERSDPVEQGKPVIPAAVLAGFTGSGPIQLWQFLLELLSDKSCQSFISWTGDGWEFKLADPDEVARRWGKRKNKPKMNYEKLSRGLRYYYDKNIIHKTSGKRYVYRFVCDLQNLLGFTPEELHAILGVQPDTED
A digest of the protocol: as §1

The target of the next assay is T4, SPDEF (Homo sapiens, UniProt O95238 1-335).
T4 sequence: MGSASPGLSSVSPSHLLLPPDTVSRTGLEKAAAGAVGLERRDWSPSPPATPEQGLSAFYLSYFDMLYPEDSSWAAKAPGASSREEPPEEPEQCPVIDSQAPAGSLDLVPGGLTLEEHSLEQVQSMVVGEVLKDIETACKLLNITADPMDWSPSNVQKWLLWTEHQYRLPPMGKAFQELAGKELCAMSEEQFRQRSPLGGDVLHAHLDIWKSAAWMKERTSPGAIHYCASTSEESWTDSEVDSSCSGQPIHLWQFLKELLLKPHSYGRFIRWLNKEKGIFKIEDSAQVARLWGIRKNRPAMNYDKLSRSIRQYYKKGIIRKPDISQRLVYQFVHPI
A digest of the protocol: as §1

The target of the next assay is T5, ETV7 (Homo sapiens, UniProt Q9Y603 1-341).
T5 sequence: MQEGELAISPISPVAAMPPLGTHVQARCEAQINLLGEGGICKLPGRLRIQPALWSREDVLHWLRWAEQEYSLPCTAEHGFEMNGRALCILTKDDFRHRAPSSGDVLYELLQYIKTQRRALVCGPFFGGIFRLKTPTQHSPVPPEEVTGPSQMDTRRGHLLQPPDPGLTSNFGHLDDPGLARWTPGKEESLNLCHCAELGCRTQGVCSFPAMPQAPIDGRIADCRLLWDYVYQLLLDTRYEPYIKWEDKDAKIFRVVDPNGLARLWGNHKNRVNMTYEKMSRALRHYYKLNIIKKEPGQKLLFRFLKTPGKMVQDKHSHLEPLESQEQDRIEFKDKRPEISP
A digest of the protocol:
as §1

In another assay the target is T6, ELF5 (Homo sapiens, UniProt Q9UKW6-2 1-255).
T6 sequence: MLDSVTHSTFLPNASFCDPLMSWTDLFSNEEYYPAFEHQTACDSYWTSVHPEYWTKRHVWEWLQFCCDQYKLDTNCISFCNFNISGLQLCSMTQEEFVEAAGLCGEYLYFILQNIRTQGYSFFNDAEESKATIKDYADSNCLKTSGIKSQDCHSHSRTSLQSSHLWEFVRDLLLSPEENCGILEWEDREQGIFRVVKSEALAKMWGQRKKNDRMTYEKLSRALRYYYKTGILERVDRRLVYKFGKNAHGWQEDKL
A digest of the protocol: as §1

The next assay has as its target T7, ETV3 (Homo sapiens, UniProt P41162-2 1-143).
T7 sequence: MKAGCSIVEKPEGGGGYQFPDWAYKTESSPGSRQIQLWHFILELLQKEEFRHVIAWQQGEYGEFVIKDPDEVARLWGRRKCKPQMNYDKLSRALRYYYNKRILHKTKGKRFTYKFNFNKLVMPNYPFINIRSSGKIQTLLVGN
A digest of the protocol: as §1

The target of the next assay is ETV6 (Homo sapiens, UniProt P41212 1-452). A digest of the protocol: as §1
ETV6, sequence (P41212 whole entry): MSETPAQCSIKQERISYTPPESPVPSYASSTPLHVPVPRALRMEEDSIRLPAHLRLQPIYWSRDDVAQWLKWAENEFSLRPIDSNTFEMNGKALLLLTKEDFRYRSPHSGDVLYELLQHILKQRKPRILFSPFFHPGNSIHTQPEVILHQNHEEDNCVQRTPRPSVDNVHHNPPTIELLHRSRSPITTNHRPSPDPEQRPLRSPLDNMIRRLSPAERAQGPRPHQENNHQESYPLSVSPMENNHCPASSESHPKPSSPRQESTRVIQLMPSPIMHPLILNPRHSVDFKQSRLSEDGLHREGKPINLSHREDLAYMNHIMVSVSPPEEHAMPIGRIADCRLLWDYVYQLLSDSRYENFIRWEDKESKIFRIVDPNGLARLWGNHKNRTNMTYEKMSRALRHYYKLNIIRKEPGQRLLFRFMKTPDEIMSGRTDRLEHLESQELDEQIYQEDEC

Turning to ATCTGT, the binding signal with ERF was 1.21 fold enrichment (6-mer frequency, TF over GST control); with ETV3L, 1.2 fold enrichment (6-mer frequency, TF over GST control); with ETS2 it was 1.22 fold enrichment (6-mer frequency, TF over GST control); with SPDEF, 1.17 fold enrichment (6-mer frequency, TF over GST control); with ETV7, 1.21 fold enrichment (6-mer frequency, TF over GST control); with ELF5, 1.2 fold enrichment (6-mer frequency, TF over GST control). For the same sequence, the binding signal was 1.11 fold enrichment (6-mer frequency, TF over GST control) with ETV3 and 1.12 fold enrichment (6-mer frequency, TF over GST control) with ETV6.
Consider TTCCGT, for which the binding signal was 1.61 fold enrichment (6-mer frequency, TF over GST control) with ERF; 1.85 fold enrichment (6-mer frequency, TF over GST control) with ETV3L; 1.94 fold enrichment (6-mer frequency, TF over GST control) with ETS2; 1.91 fold enrichment (6-mer frequency, TF over GST control) with SPDEF; 1.6 fold enrichment (6-mer frequency, TF over GST control) with ETV7; 2.76 fold enrichment (6-mer frequency, TF over GST control) with ELF5. The binding signal is 2.16 fold enrichment (6-mer frequency, TF over GST control) in the assay with ETV3 and 2.02 fold enrichment (6-mer frequency, TF over GST control) in the assay with ETV6.
As for CTCAGT, the binding signal with ERF was 1.11 fold enrichment (6-mer frequency, TF over GST control); with ETV3L it was 1.18 fold enrichment (6-mer frequency, TF over GST control); with ETS2 it was 1.1 fold enrichment (6-mer frequency, TF over GST control); in the assay with SPDEF, 1.06 fold enrichment (6-mer frequency, TF over GST control); with ETV7 it was 1.12 fold enrichment (6-mer frequency, TF over GST control); with ELF5, 1.09 fold enrichment (6-mer frequency, TF over GST control). Besides, the binding signal was 1.24 fold enrichment (6-mer frequency, TF over GST control) with ETV3 and 1.08 fold enrichment (6-mer frequency, TF over GST control) with ETV6.
As to TTTCCT, the binding signal with ERF is 2.28 fold enrichment (6-mer frequency, TF over GST control); with ETV3L it was 2.43 fold enrichment (6-mer frequency, TF over GST control); in the assay with ETS2, 2.44 fold enrichment (6-mer frequency, TF over GST control); in the assay with SPDEF it was 2.34 fold enrichment (6-mer frequency, TF over GST control); in the assay with ETV7 it was 2.31 fold enrichment (6-mer frequency, TF over GST control); with ELF5, 4.16 fold enrichment (6-mer frequency, TF over GST control). The binding signal with ETV3 was 2.73 fold enrichment (6-mer frequency, TF over GST control); with ETV6, 2.86 fold enrichment (6-mer frequency, TF over GST control).
As to TTTGGT, the binding signal with ERF is 1.49 fold enrichment (6-mer frequency, TF over GST control); in the assay with ETV3L, 1.36 fold enrichment (6-mer frequency, TF over GST control); with ETS2, 1.43 fold enrichment (6-mer frequency, TF over GST control); with SPDEF, 1.28 fold enrichment (6-mer frequency, TF over GST control); in the assay with ETV7, 1.45 fold enrichment (6-mer frequency, TF over GST control); in the assay with ELF5, 1.4 fold enrichment (6-mer frequency, TF over GST control). In addition, the binding signal is 1.39 fold enrichment (6-mer frequency, TF over GST control) with ETV3 and 1.36 fold enrichment (6-mer frequency, TF over GST control) in the assay with ETV6.
For the sequence ACAACC, the binding signal with ERF was 1.19 fold enrichment (6-mer frequency, TF over GST control); in the assay with ETV3L it was 1.17 fold enrichment (6-mer frequency, TF over GST control); with ETS2 it was 1.26 fold enrichment (6-mer frequency, TF over GST control); with SPDEF it was 1.28 fold enrichment (6-mer frequency, TF over GST control); in the assay with ETV7 it was 1.18 fold enrichment (6-mer frequency, TF over GST control); with ELF5, 1.22 fold enrichment (6-mer frequency, TF over GST control). Besides, the binding signal with ETV3 was 1.29 fold enrichment (6-mer frequency, TF over GST control); in the assay with ETV6 it was 1.28 fold enrichment (6-mer frequency, TF over GST control).
Regarding AAGCAC, the binding signal in the assay with ERF was 1.19 fold enrichment (6-mer frequency, TF over GST control); with ETV3L it was 1.2 fold enrichment (6-mer frequency, TF over GST control); with ETS2 it was 1.17 fold enrichment (6-mer frequency, TF over GST control); in the assay with SPDEF, 1.29 fold enrichment (6-mer frequency, TF over GST control); with ETV7 it was 1.3 fold enrichment (6-mer frequency, TF over GST control); with ELF5, 1.28 fold enrichment (6-mer frequency, TF over GST control). Moreover, the binding signal in the assay with ETV3 was 1.19 fold enrichment (6-mer frequency, TF over GST control); in the assay with ETV6, 1.28 fold enrichment (6-mer frequency, TF over GST control).
